# Bioassay records deposited in PubChem by several laboratories.
# TMEM16A act = activators or potentiators of mouse TMEM16A chloride channel; HEK293 TMEM16A/YFP-H148Q/I152L, iodide quench fluorescence; hits give low values; B-score at 10 µM; 0.3% of 340,000 active; AID 623877;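 active = fluorescence-ratio B-score plate-corrected deviation score at least 3 library SD below zero, with starting fluorescence score within 5 deviations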;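 note: channel opened by trigger with iodide after compound preincubation; score built on the fluorescence ratio of max minus min over baseline; more negative score means more quench and so TMEM16A activation or potentiation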
# IDE cell activ = activators of human insulin-degrading enzyme in cells; AID 493087; 0.073% of 340,000 active; HEK cells, FAbeta-B cleavage, fluorescence polarization; 0% vehicle, 100% cell-free pure enzyme wells; activation, % at 5.96 µM; P14735;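 active = activation above the mean of all tested compounds plus 3 SD, set per screening campaign, cut at about 17% in these data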
# ANO1 block = mouse TMEM16A channel inhibition, primary screen; HEK293 TMEM16A/YFP iodide influx fluorescence, ionomycin; normalized B-score (activity score, 25-100; higher = stronger inhibition) at 10 µM; 1.2% of 310,000 active; AID 588511;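 active = ratio plate-corrected score three or more library SD toward inhibition, starting fluorescence score within five deviations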;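 note: score derived from kinetic fluorescence span divided by baseline fluorescence per well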
# IDE inh = inhibitors of human insulin-degrading enzyme in cells; inhibition, % at 5.59 µM; 0.41% of 320,000 active; P14735; HEK cells, FAbetaB cleavage, fluorescence polarization; AID 434962;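 active = percent inhibition above the average of all tested compounds plus 3 SD, set per screening campaign, cut at about 16% in these data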;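 note: IDE supplied by intact live HEK cells; FP after avidin binding of uncleaved biotin substrate so inhibition keeps polarization high; 0% = DMSO wells and 100% = 60 µM reference IDE inhibitor Ii1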
# CHT allo act = allosterically activates the human high affinity choline transporter; Q9GZV3; CHT-expressing cells, membrane potential dye, choline EC20; hits give high values; LV-AA mutant CHT in HEK293 cells; B-score at 10 µM; 0.49% of 310,000 active; AID 488977;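 active = initial fluorescence not abnormally high and integrated response B-score, plate-corrected, over 3 SD above library mean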
# CHT inh = human CHT choline transport inhibition | AID 488975 | CHT-expressing cells, membrane potential dye, choline response; hits give low values | Q9GZV3 | B-score at 10 µM | 0.86% of 310,000 active;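 active = B-score over 3 SD under the library average, and starting fluorescence ratio not unusually high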;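 note: choline stimulus applied at its EC90 after an EC20 pre-addition; B-score computed on integrated fluorescence ratio after choline addition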
# TMEM16A reconf = re-confirmation of mouse TMEM16A chloride channel inhibitors. HEK293 TMEM16A/YFP-H148Q, iodide quench fluorescence; ionomycin added to raise cell calcium. 39% of 2,300 active. shares compounds with ANO1 block. inhibition, % at 10 µM;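 active = mean duplicate percent inhibition, scaled so buffer wells are 0 and the reference blocker 100, over three buffer SD above buffer mean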
# TMEM16A Ca cntr = calcium mobilization counter-screen hit for TMEM16A inhibitor series; TMEM16A/YFP HEK293, Fluo4 calcium mobilization; shares compounds with ANO1 block; 2% of 2,300 active; AID 652231; calcium response (% of ionomycin), % at 10 µM;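 active = duplicate-averaged calcium signal over 20% of the ionomycin maximum, relative to buffer baseline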;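 note: each well's signal is peak minus trough fluorescence divided by its pre-addition baseline; 0% = buffer wells and 100% = ionomycin wells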
# Parental YFP cnt = acts in parental YFP-HEK293 cells lacking TMEM16A, counter-screen; YFP ratio F(max-min)/F0 at 10 µM; AID 652233; shares compounds with ANO1 block; 2,300 tested, under 10 active; iodide YFP quench, ionomycin;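 active = yellow fluorescent protein signal ratio exceeding the buffer control mean by over 5 SD of those controls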;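 note: ratio is mean of duplicate wells from kinetic YFP trace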
# ClC-1 rat inh = blocks the rat ClC-1 voltage-dependent chloride channel. CHO ClC-1-YFP, iodide influx fluorescence quench; iodide control reads 0, buffer control 100. ratio percent, % at 10 µM. shares compounds with ANO1 block. 2,300 tested, under 10 active;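 active = duplicate-mean ratio percent above the mean of iodide-only control wells, which defines zero, plus 5 of their SD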;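 note: higher percent means stronger block of ClC-1 iodide influx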
# Numbers without * were called inactive; i = inactive; / = not tested or not shown. Hits are enriched below; roughly 2.7% of the tested compounds scored in any of these assays.
SMILES,TMEM16A act,IDE cell activ,ANO1 block,IDE inh,CHT allo act,CHT inh,TMEM16A reconf,TMEM16A Ca cntr,Parental YFP cnt,ClC-1 rat inh
CCOC(=O)C1(Cc2ccccc2Cl)CCN(Cc2csc(C(C)=O)c2)CC1,i,4,25*,1,i,i,i,i,-1.1,-9
Nc1nn(S(=O)(=O)c2cccc3nsnc23)cc1-c1ccc(Br)cc1,i,4,25*,1,i,i,i,i,-1,2
Cc1ccc(NC(=O)C(C)c2ccc(-c3ccccc3)c(F)c2)c(C)c1 (centres undefined),i,3,25*,1,i,i,i,i,-1.2,-14
O=C(Cc1coc2ccc3ccccc3c12)NCc1ccccc1,i,-1,100*,-5,i,i,i,i,-0.99,-6
N#Cc1c(NC(=O)Cn2c(=O)oc3ccccc32)oc(-c2ccccc2)c1-c1ccccc1,i,4,25*,5,i,i,28%*,i,-0.94,-12
COC(=O)COc1ccc(S(=O)(=O)NCc2ccc3c(c2)OCO3)cc1C,i,4,i,-4,i,i,/,/,/,/
C/C(=N\NC(=O)c1ccc(Cn2cc(Br)cn2)o1)c1cccc(NC(=O)C(C)(C)C)c1,i,5,i,0,i,i,/,/,/,/
CC1CCCN(S(=O)(=O)c2ccc(NC(=O)C3CCN(C(=O)C(C)(C)C)CC3)cc2)C1 (centres undefined),i,4,/,6,/,/,/,/,/,/
CCOCCCNC(=S)N1CCN(c2nc(-c3ccc(F)cc3)cs2)CC1,i,-12,100*,11,i,i,31%*,i,-0.99,-24
c1ccc2c(c1)OCC(c1csc3ncnc(N4CCCC4)c13)O2 (centres undefined),i,-1,25*,1,i,i,20%*,i,-0.96,-12
CC(C)(C)NC1=CC(=O)OC12CCCCC2,i,3,i,7,i,i,i,i,-0.9,0
CCCN(CCC)CCNC(=O)c1cc2c(-c3ccc(Cl)cc3)nn(C)c2s1,i,2,i,-1,i,i,/,/,/,/
CC1(C)Cc2c(sc3ncn(N)c(=N)c23)CO1,i,5,i,4,i,i,/,/,/,/
CC(=O)Oc1ccc(-c2cccc(C(=O)NCC(=O)O)c2)cc1,i,1,25*,-3,i,i,i,i,-1.1,-6
CCNC(=O)CC1C(=O)N(c2ccc(F)cc2)C(=O)N1Cc1ccccn1 (centres undefined),i,2,100*,3,i,i,i,i,-1,-8
COC(=O)c1cc(COc2ccc3oc(C)c(C(=O)OC)c3c2)c(C)o1,i,5,100*,-2,i,i,i,i,-1.2,-11
CCOc1ccc(S(=O)(=O)N(CC)CC(=O)NCc2ccncc2)cc1C,i,-2,i,0,i,i,/,/,/,/
Oc1c(C=Nc2cccnc2)sc2ccccc12,i,2,i,4,i,i,i,i,-1,-5
Cc1cc(C)c(C(=O)OCc2csc(CC(=O)Nc3ccccc3C)n2)c(C)c1,i,3,25*,0,i,i,i,i,-1.1,-13
CC(C)(C)C1(O)CC(C(F)(F)F)=NN1C(=O)CCc1ccccc1 (centres undefined),i,-5,i,1,i,i,/,/,/,/
CC(=O)c1cccc(NC(=O)c2ccc(CN3CCc4ccccc4C3)cc2)c1,i,-2,i,9,i,i,20%*,i,-0.96,-11
CCOC(=O)c1ccc(-c2c(-c3ccccc3OC)sc3cc4c(cc23)OCO4)cc1F,i,6,/,2,/,/,/,/,/,/
O=C(c1cc(-c2ccccc2)nc2ccccc12)N1N=C(C(F)F)CC1(O)C(F)F (centres undefined),i,4,100*,2,i,i,i,i,-0.95,-4
O=C(CN1CCN(S(=O)(=O)c2cccs2)CC1)N1CCCCC1,i,-8,/,/,/,/,/,/,/,/
Cc1ccc([C@@H]2CC=C(C(=O)O)[C@H](c3ccc(Cl)cc3)N2S(=O)(=O)c2ccc(C)cc2)cc1,i,-4,25*,6,i,i,16%*,i,-1,-3
SMILES,TMEM16A act,IDE cell activ,ANO1 block,IDE inh,CHT allo act,CHT inh,TMEM16A reconf,TMEM16A Ca cntr,Parental YFP cnt,ClC-1 rat inh
CCOC(=O)c1ccc(NC(=S)NCCc2ccccc2)cc1,i,-2,25*,1,i,i,18%*,i,-1.2,-19
CCC(C)(C)n1nnnc1C(c1ccccc1)N1CCN(Cc2ccccc2)CC1 (centres undefined),i,2,i,3,i,i,/,/,/,/
COc1cc(/C=C2/SC(=O)NC2=O)ccc1OC(=O)c1ccco1,i,1,i,-4,i,i,/,/,/,/
CCCCCCCN1CCC(=O)N([C@H](CO)c2ccccc2)CC1,i,2,i,-2,i,i,/,/,/,/
O=C(N/N=C/c1cccnc1)c1cccc(NC(=O)c2ccccc2Cl)c1,i,2,i,-1,i,i,/,/,/,/
COc1ccc(-c2sc3cc4c(cc3c2C#Cc2ccc(N)cc2)OCO4)cc1,i,2,/,0,/,/,/,/,/,/
NC1=NC(=O)/C(=C\c2ccc(O)c([N+](=O)[O-])c2)S1,i,6,i,3,i,i,/,/,/,/
Oc1c(C=Nc2ccc(Cl)cn2)sc2ccccc12,i,-5,i,9,i,i,/,/,/,/
COc1ccc(Nc2cc(C(=O)N3CCc4ccccc4C3)c3ccccc3n2)c(OC)c1,i,3,i,-2,i,i,/,/,/,/
CN(C)S(=O)(=O)c1cccc(N=C2SCCN2Cc2ccccc2)c1,i,4,100*,-5,i,i,36%*,i,-0.87,-8
CCn1cnc2scc(-c3ccccc3)c2c1=O,i,5,100*,-1,i,i,i,i,-1.1,-12
